# In PubChem BioAssay AID686979 (National Center for Advancing Translational Sciences (NCATS), 2013):
# Hit rate of the full screen: of about 420,000 compounds, about 50,000 (12%) were called active. Not shown: some 26% with an inconclusive outcome. Calls follow the shape of the dose curve; as a rule, active = well fitted inhibition curve with a large enough effect; inconclusive = small, poorly fitted or top-dose-only effect; inactive = flat fitted curve, though single readings scatter. What follows is part of a selection rich in actives, with near analogues and random picks from the rest.
# Experiment: qHTS for Inhibitors of human tyrosyl-DNA phosphodiesterase 1 (TDP1): qHTS in cells in presence of CPT; also: nearly all actives have a fitted effect of over 55% in size
# Details: chicken DT40 Tdp1-/-;hTDP1 cells + 20 nM CPT, ATP luminescence, 48 h; series mostly up to 46.2 µM; activity change, negative = growth inhibition: at the top concentration
# Procedure, shortened: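 Chicken DT40 Tdp1-/- cells complemented with human TDP1, 400 cells/well, exposed to compounds plus 20 nM camptothecin for at least 48 h at 37 C; viability read as ATP content by CellTiter-Glo luminescence.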
# % is scaled to controls: 0 for no effect and ±100 for the full control effect; potency is read from the fitted curve at half-maximal effect.
SMILES,"activity change, negative = growth inhibition",Potency
CCOc1ccc2[nH]c(=S)sc2c1,,18.4 µM (active)
CCSC1=NCCN1C(=O)c1ccc(S(=O)(=O)N(CC)CC)cc1,9.95% (inactive),
CCOc1ccc(N2CC(C(=O)NCc3ccccn3)CC2=O)cc1 (centres undefined),-18.4% (inactive),
CCCCc1ccc(NC(=S)NCCCN2CCOCC2)cc1,-16% (inactive),
COc1ccccc1-c1c(C#N)c(N)nc2c1CCC2,12.8% (inactive),
CCOc1ccc(S(=O)(=O)N(CC(=O)NCCSCc2ccc(C)cc2)c2ccccc2)cc1,-7.56% (inactive),
CN(CC(=O)Nc1ccc(F)c(F)c1F)C(=O)C1CC(=O)N(C2CCCC2)C1 (centres undefined),-10% (inactive),
CC(Sc1nc2cc(Cl)ccc2s1)C(=O)Nc1ccc2c(c1)OCO2 (centres undefined),5.21% (inactive),
COc1ccc(/C=N/Nc2nc3ccccc3c(=O)[nH]2)cc1,-16.4% (inactive),
CCCn1nnnc1NCc1ccc(CC)cc1,-1.3% (inactive),
O=C(/C=C/c1ccccc1[N+](=O)[O-])OCC(=O)N1CCCC1,-21.3% (inactive),
COC(=O)C1=CO[C@@H](O[C@@H]2O[C@H](CO)[C@@H](O)[C@H](O)[C@H]2O)C2C1C[C@H](O)[C@@H]2C (some centres undefined),6.92% (inactive),
CC1CCCN(c2csc3ccc(F)cc3c2=O)C1 (centres undefined),-4.58% (inactive),
CC(C)=CCC/C(C)=C/C(=O)O,-5.06% (inactive),
CCOC(=O)C1CCN(CC(=O)Nc2ccc(OC)c(S(=O)(=O)N3CCCCC3)c2)CC1,-23.6% (inactive),
C/C(=C/c1ccccc1)C(=O)N1CCN(c2ccccc2)CC1,-19.7% (inactive),
COc1ccc(C(=O)NCc2nnc(SCC(=O)Nc3cccc(OC)c3)o2)cc1,16.7% (inactive),
C[C@]12CC[C@H](O)CC1=CCC1C2CC[C@@]2(C)C1CC[C@@H]2NC(=O)CCC(=O)O (some centres undefined),3.29% (inactive),
CCOCCOC(=O)C1=C(C)NC(=O)NC1c1ccc2c(c1)OCO2 (centres undefined),-6.39% (inactive),
CCc1ccnc(NS(=O)(=O)c2ccc3c(c2)OCCO3)c1,0.676% (inactive),
CCC(Oc1ccccc1)C(=O)OCC(=O)Nc1c(C)nn(-c2ccccc2)c1C (centres undefined),5.19% (inactive),
C=CCn1c2ccccc2c2nnc(SC(CC)C(=O)Nc3nc(C)c(C(=O)OCC)s3)nc21 (centres undefined),,11.6 µM (active)
O=c1[nH]nc(SCCS(=O)(=O)c2ccc(F)cc2)n1-c1ccccc1C(F)(F)F,,23.1 µM (active)
O=C(NNS(=O)(=O)c1ccc(F)cc1)C1CCCCC1,2.3% (inactive),
CCOC(=O)c1cc(NC(=O)c2cccnc2)ccn1,1.21% (inactive),

SMILES,"activity change, negative = growth inhibition",Potency
O=C(OCc1cn([C@@H]2C[C@H](c3ccc(Cl)cc3)N(Cc3cccs3)C[C@H]2O)nn1)c1ccccc1,-3.26% (inactive),
COC(=O)[C@@H]1CC2=CC(=O)CC[C@]2(C)[C@@]23O[C@@H]2C[C@@]2(C)[C@@H](CC[C@@]24CCC(=O)O4)[C@H]13,5.44% (inactive),
CCS(=O)(=O)NCCc1ccc(OC)c(OC)c1,-7.71% (inactive),
CCc1nccn1S(=O)(=O)c1cccc([N+](=O)[O-])c1,5.21% (inactive),
Clc1ccc(N/N=C/c2cccs2)nn1,14.4% (inactive),
CCNC(=S)N1CCN(S(=O)(=O)c2ccc(Cl)s2)CC1,-23.7% (inactive),
Cc1ccccc1CSCCNC(=O)C1CCN(S(=O)(=O)Cc2ccccc2)CC1,-2.3% (inactive),
Cc1noc(C)c1NC(=O)N(C)C[C@@H]1Oc2cc(Br)ccc2S(=O)(=O)N([C@@H](C)CO)C[C@H]1C,-16.2% (inactive),
O=[N+]([O-])c1ccc2[nH]c3c(c2c1)CCCC3O (centres undefined),2.97% (inactive),
CNC(=O)/C(C#N)=C/c1c(F)cccc1Cl,,11.6 µM (active)
CC(=O)c1cccc(NC(=O)C2CCCN(S(=O)(=O)c3cccc4nonc34)C2)c1 (centres undefined),-20.4% (inactive),
Cc1oc2cc3oc(=O)ccc3cc2c1C,-2.18% (inactive),
COC(=O)c1sc(SC)c(S(=O)(=O)C(C)C)c1N/N=C(\C#N)S(=O)(=O)c1ccccn1,1.69% (inactive),
FCOC(C(F)(F)F)C(F)(F)F,7.71% (inactive),
COc1cc2c(cc1OC)C(C)N(S(=O)(=O)c1cnc(Cl)c(Cl)c1)CC2 (centres undefined),-112% (inactive),
Cc1cc(O)c(C(c2ccccc2)N2CCN(c3ccccc3F)CC2)c(=O)n1Cc1ccco1 (centres undefined),-9.48% (inactive),
CCOC(=O)c1nc(C)n(-c2ccc(Cl)cc2Cl)n1,-13% (inactive),
CCOc1ccc(N(CC(=O)NCC2CCCO2)S(=O)(=O)c2ccc(C)cc2)cc1 (centres undefined),-25.1% (inactive),
O=C(c1ccc(F)c(S(=O)(=O)N2CCOCC2)c1)N(CCc1ccccc1)Cc1ccccc1,,14.6 µM (active)
CCOC(=O)[C@@H]1[C@H]2COc3cc(OC)ccc3[C@@H]2N2C(=O)N(c3cccc(C)c3)C(=O)[C@@]12C,-19.9% (inactive),
Cc1ccccc1S(=O)(=O)NC(=O)C1(C)CCN1C(=O)C1(c2ccccc2)CCCC1 (centres undefined),,14.6 µM (active)
COc1cc(NS(=O)(=O)c2ccc3ccccc3c2)c2ncccc2c1,,8.2 µM (active)
Nc1cccc(S(=O)(=O)Nc2ccc(SC(F)F)cc2)c1,-8.22% (inactive),
CCNc1nc(Oc2ccc(C(=O)OC)cc2)nc(N2CCOCC2)n1,-2.75% (inactive),
Cc1ccc(NC(=O)c2oc3ccccc3c2NC(=O)Cc2cccs2)cc1,-14.1% (inactive),

SMILES,"activity change, negative = growth inhibition",Potency
COc1cccc(/C=C2\SC(=S)N(CCCC(=O)N3CCOCC3)C2=O)c1,,18.4 µM (active)
Cc1cc(C)cc(NC(=O)COC(=O)c2cc(C)oc2C)c1,-3.46% (inactive),
CCOc1ccc(CCN2C(=O)c3cccnc3C2=O)cc1OCC,1.97% (inactive),
COc1cc(OC)cc(C(=O)Nc2cc3nn(-c4ccccc4)nc3cc2Cl)c1,,11.6 µM (active)
Nc1cccnc1Sc1ccccc1,17.3% (inactive),
Cc1ccc(N2C(=O)C(NC(=O)c3c(F)cccc3F)(C(F)(F)F)C3=C2CC(C)(C)CC3=O)cc1 (centres undefined),20.2% (inactive),
COc1ccccc1/C=C/C(=O)NC(=S)N1CCOCC1,-1.22% (inactive),
O=C(N=C1SC2CS(=O)(=O)CC2N1Cc1ccccc1)c1ccccc1 (centres undefined),-29.9% (inactive),
CCOC(=O)c1cnc2c(C)cc(Cl)cc2c1NCCc1ccc(OC)c(OC)c1,-26.6% (inactive),
Cc1cccc(-c2nc(SCc3ccc(Br)cc3)n3[nH]c(=O)cc3n2)c1,,16.4 µM (active)
COc1ccccc1NC(=O)c1oc2ccccc2c1NC(=O)COc1ccccc1OC,-15.5% (inactive),
CC(C)(C)NC(=O)C(=O)NN=C1CCCCCCC1,8.31% (inactive),
CCn1c(CNC(=O)c2ccccc2)nnc1SCC(=O)N1CCN(c2ccccc2)CC1,-0.967% (inactive),
Cc1ccc(NN=C2C(=O)OC(C)(C)OC2=O)c(C)c1,1.15% (inactive),
Cn1c(=O)c2c(nc(NCCc3ccccc3)n2Cc2ccccc2)n(C)c1=O,,5.8 µM (active)
O=C(Nc1ccccc1C(F)(F)F)c1nc(S(=O)(=O)Cc2ccccc2F)ncc1Cl,,0.562 µM (active)
CSc1ncc(C(=O)NCc2ccccc2Cl)c(C(F)(F)F)n1,-20.8% (inactive),
CCCCc1ccc(NS(=O)(=O)c2cccc(C(=O)N3CCCN(C)CC3)c2)cc1,,23.1 µM (active)
CC(=O)NCCC(=O)Nc1nc(-c2ccc3c(c2)OCCO3)cs1,1.03% (inactive),
N#CC1=C(N)Oc2c(ccc3cccnc23)C1c1ccncc1 (centres undefined),-20.9% (inactive),
Cc1nnc(SCC(=O)NCCOc2ccc(Cl)cc2)n1-c1ccccc1,5.23% (inactive),
CC(=O)c1cccc(NC(=O)Nc2ccc(C)cc2)c1,4.63% (inactive),
CN(C)c1ccc(C(CNS(=O)(=O)c2cc(F)ccc2F)N2CCOCC2)cc1 (centres undefined),-9.33% (inactive),
CCOc1ccc(S(=O)(=O)N2CCC(C(=O)NCC(=O)Nc3cccc(Cl)c3C)CC2)cc1,-15.3% (inactive),
CCC(=O)Oc1cccc(C(=O)Nc2ccc(-c3nnc(-c4ccco4)o3)cc2)c1,,6.51 µM (active)

SMILES,"activity change, negative = growth inhibition",Potency
O=C(CSc1ncccn1)N1CCCC1,-6.15% (inactive),
Cc1ccc(CNC(=O)CCNS(=O)(=O)c2cccc3nonc23)cc1,0.319% (inactive),
O=C(NCc1cccnc1)c1cccnc1Sc1ccc(Cl)cc1,14.9% (inactive),
Cc1ccc(SCC2=NNC(=O)C2)cc1,-7.49% (inactive),
O=C(NCc1cccnc1)c1ccc2nc([C@@H]3O[C@H](CO)[C@H](O)[C@H](O)[C@H]3O)[nH]c2c1,17.8% (inactive),
Cc1ccc2[nH]c(C(=O)O)c(NC(=O)c3ccccc3[N+](=O)[O-])c2c1,9.57% (inactive),
CCc1ccc(-c2nc(SCC(=O)NC3CCCC3)n[nH]2)cc1,,25.9 µM (active)
CNC(=S)Nc1ccc([N+](=O)[O-])cc1,-11.1% (inactive),
O=C(NCCCc1ccccc1)C1CCC(CNc2c(N3CCCCC3)c(=O)c2=O)CC1 (centres undefined),4.19% (inactive),
Cc1c(NC(=O)C(C)OC(=O)c2ccccc2O)c(=O)n(-c2ccccc2)n1C (centres undefined),-25% (inactive),
CO/N=C/c1cn(-c2ccc(Cl)cc2)nn1,-1.57% (inactive),
CCOC(=O)C1CCN(C(=O)CN2C(=O)NC(C)(c3ccc4cc(OC)ccc4c3)C2=O)CC1 (centres undefined),,18.4 µM (active)
CCC(C)N(C(=O)CSc1ncnc2c1cnn2-c1ccccc1)C1CCS(=O)(=O)C1 (centres undefined),-31.3% (inactive),
CCCCN1C(=O)C(CC(=O)NC(c2ccccc2)c2ccccc2)CC(C(=O)N2CCOCC2)=C1C (centres undefined),-7.93% (inactive),
CC(C)N1C(=O)c2ccccc2NC(=O)C1C(=O)NCc1cccs1 (centres undefined),-29.6% (inactive),
C[C@@H]1CN([C@@H](C)CO)S(=O)(=O)c2ccc(C#Cc3cccc(F)c3)cc2O[C@H]1CN(C)S(=O)(=O)c1cn(C)cn1,,18.4 µM (active)
COCCCN1C(=O)C(=O)/C(=C(/O)c2ccc(S(=O)(=O)N3CCOCC3)cc2)C1c1ccc(F)cc1 (centres undefined),-34% (inactive),
O=C(CCc1nnc2ccc(NCCCN3CCCC3=O)nn12)NCc1ccccc1Cl,1.12% (inactive),
CC1(C)C(c2cccs2)=[N+]([O-])C2(CCCCC2=O)N1O (centres undefined),9.95% (inactive),
COC(=O)Cc1ccc(OCC(=O)NC2CCCC2)cc1,0.687% (inactive),
Cc1cccc(NC(=O)CSc2nnc(-c3ccco3)o2)c1,1.75% (inactive),
CCCCNC(=O)C1(O)c2ccccc2NC(=O)N1c1ccc(Cl)cc1 (centres undefined),14.6% (inactive),
O=C(Nc1ccc2c(c1)OCO2)c1cc(-c2cccc(Cl)c2)on1,-12.5% (inactive),
O=C(NCCc1ccccc1)C(=O)NCC(c1ccco1)S(=O)(=O)c1ccccc1 (centres undefined),-27.8% (inactive),
